PubChem BioAssay
Measured potencies and affinities stand elsewhere. Calls of active or inactive are those of the source. No cut-off is given here; in the data, nearly all actives have IC50 up to about 0.98 µM.

Each compound was assayed against Calcium-dependent protein kinase 1 (Plasmodium falciparum (isolate 3D7)) (UniProt P62344) (assay: PfCDPK1 kinase inhibitors, biochemical, TCAMS library (AID 1159585;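 note: inhibitors leave more ATP so luminescence rises with inhibition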)). Details: recombinant PfCDPK1, Kinase-Glo ATP depletion luminescence.
Chain of Calcium-dependent protein kinase 1 (Plasmodium falciparum (isolate 3D7)) (P62344 whole entry, looked up): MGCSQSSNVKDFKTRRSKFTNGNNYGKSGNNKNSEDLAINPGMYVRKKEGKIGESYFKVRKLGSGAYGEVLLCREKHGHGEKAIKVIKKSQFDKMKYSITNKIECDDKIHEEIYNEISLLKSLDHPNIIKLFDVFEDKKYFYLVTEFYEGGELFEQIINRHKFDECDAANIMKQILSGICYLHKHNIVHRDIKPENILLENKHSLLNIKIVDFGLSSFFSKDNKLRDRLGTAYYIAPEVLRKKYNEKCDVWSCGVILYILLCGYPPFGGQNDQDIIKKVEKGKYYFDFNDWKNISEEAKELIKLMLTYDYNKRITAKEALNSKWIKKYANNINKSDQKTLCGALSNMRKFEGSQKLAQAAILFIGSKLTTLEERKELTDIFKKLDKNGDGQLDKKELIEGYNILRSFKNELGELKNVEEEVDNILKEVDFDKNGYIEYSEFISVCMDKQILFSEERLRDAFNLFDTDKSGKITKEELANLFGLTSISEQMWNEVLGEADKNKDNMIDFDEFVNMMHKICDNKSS

outcome, inactive:
COc1ccccc1C1CCN(C2CCC(NC(=O)/C=C/c3cc(F)cc(C(F)(F)F)c3)CC2)CC1 (stereo not given)
Cc1ccc(Nc2nccc(NCC(O)c3cccc(F)c3)n2)cc1 (stereo not given)
Cc1cccc2[nH]c(-c3ccc(-c4cccc(CN5CCN(c6ccc(C#N)cn6)CC5)c4)s3)nc12
Cc1ccc(NC(=O)NC2CCN(CCCCCNC(=O)/C=C/c3ccc(Cl)c(Cl)c3)CC2)cc1
NC(=Nc1nc(-c2ccccn2)cc2ccccc12)c1cccc(Cl)c1
CCC1CN2CCc3c([nH]c4ccccc34)C2CC1CC1=NCCc2c1[nH]c1ccc(OC)cc21 (stereo not given)
Cn1c(N)c(C(=O)CSc2nnc(-c3cccs3)n2Cc2ccccc2)c(=O)n(C)c1=O
Cc1cc(NC(=O)c2coc3cc(F)c(N4C[C@@H](C)N(C)[C@@H](C)C4)cc23)cnc1-c1ccc(C#N)cc1
N#Cc1cccc(C(=O)Nc2ccc(-c3nc4ccccc4[nH]3)cc2)c1
Cc1ccc(C(=O)Cn2nc(-c3ccc(C)c(S(=O)(=O)N4CCCCC4)c3)ccc2=O)cc1
COc1ccc2c(NN=C(C)c3ccccn3)cc(C)nc2c1
CCCCCCCNCc1c(O)ccc2c(CNCCCCCCC)c(O)ccc12
CCOc1ccc(C(C)NC(=O)C2COc3ccccc3O2)cc1OCC (stereo not given)
Cc1nc(C)c(CC(=O)Nc2ccc(-c3cccc(-c4nc5ccc(C(F)(F)F)cc5[nH]4)c3)cc2)s1
O=S(=O)(Nc1cc2c(cc1OCCCN1CCCCC1)CCNCC2)c1ccc(-c2ccc(Cl)cc2)cc1
